Results taken from PubChem BioAssay.
Calls of active or inactive are those of the source.

Experiments:
[1] = A549 cell viability effects, profiling panel, calcein-AM fluorescence, 48 h, basal (AID 1162); conditions: higher = more signal
[2] = adipocyte viability effects, profiling panel, cell-based, 3T3-L1 adipocytes, calcein-AM fluorescence, 48 h, basal (AID 1163); conditions: 3T3-L1 adipocytes viability, higher = more signal
[3] = HepG2 cell viability effects, profiling panel, calcein-AM fluorescence, 48 h, basal (AID 1164); conditions: higher = more signal
[4] = MM1S cell viability effects, profiling panel, calcein-AM fluorescence, 48 h, basal (AID 1165); conditions: higher = more signal;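 further: viability of MM1S multiple myeloma cells under basal unstimulated conditions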
[5] = basal RPMI8226 viability, no added stimulus, profiling panel, cell-based, calcein-AM fluorescence, 48 h, PK04 Diversity Set (AID 1166); conditions: RPMI8226 myeloma viability, higher = more signal;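 further: cells grown under basal conditions without added stimulus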
[6] = basal HepG2 mitochondrial membrane potential changes, profiling panel, cell-based, JC-1 fluorescence, 24 h, 100 nL compound (AID 1167); conditions: higher = more signal
[7] = basal 3T3-L1 adipocyte mitochondrial potential changes, profiling panel, cell-based, JC-1 fluorescence, 3T3-L1 adipocytes, 24 h, 100 nL compound (AID 1168); conditions: JC-1 mitochondrial fluorescence, higher = more signal, called active from +8 up or from −8 down
[8] = basal RPMI8226 mitochondrial membrane potential changes, profiling panel, cell-based, JC-1 fluorescence, 24 h, 100 nL compound (AID 1169); conditions: RPMI8226 myeloma, JC-1 mitochondrial potential fluorescence, higher = more signal
[9] = basal MM1S mitochondrial membrane potential changes, profiling panel, cell-based, JC-1 fluorescence, 24 h, 100 nL compound (AID 1170); conditions: higher = more signal
[10] = A549 lung cancer cell viability effects, profiling panel, resazurin fluorescence, 24 h, PK04 Diversity Set (AID 1171); conditions: higher = more signal, called active from +8 up or from −8 down
Further: test concentration not given here.

SMILES | z-score [1] | z-score [2] | z-score [3] | z-score [4] | z-score [5] | z-score [6] | z-score [7] | z-score [8] | z-score [9] | z-score [10]
CCOC(=O)CCN1C(=O)[C@H]2[C@H]3[C@H](O)[C@H](O)CC(=NOCC(C)C)[C@@H]3CC[C@H]2C1=O | -0.0819 | 0.472 | -0.194 | 0.268 | -0.706 | -1.05 | -0.717 (inactive) | 0.562 | 0.104 | -0.237 (inactive)
COC(=O)[C@@H]1CC[C@H](C)[C@@H](c2ccc(Br)cc2)N1C(=O)C(F)(F)F | -0.0701 | -0.0882 | -0.434 | -1.24 | 0.468 | 0.399 | 0.0984 (inactive) | 0.508 | 0.554 | 0.839 (inactive)
CO[C@H]1COC(=O)CC=C[C@@H](C)COC(=O)[C@H]2CCCN2C(=O)CC=C[C@H]1C | 1.22 | -0.429 | 0.707 | 0.462 | 0.18 | 0.722 | 0.00299 (inactive) | 0.418 | 0.748 | -0.823 (inactive)
CCO[C@H](c1cc(OC)cc([N+](=O)[O-])c1OC)[C@H](C)[C@@H](OC)[C@H](C)C=CCC(=O)OC | 0.207 | -0.402 | 0.513 | 0.0601 | 0.824 | -0.524 | -0.476 (inactive) | -0.441 | -0.236 | 0.319 (inactive)
CCOC(=O)CCN1C(=O)[C@H]2[C@H]3[C@H](O)[C@H](O)CC(=NO[C@@H]4O[C@H](CO)[C@@H](O)[C@H](O)[C@H]4O)[C@H]3CC[C@H]2C1=O | 0.484 | -0.961 | -0.898 | -0.359 | -0.0451 | -1.13 | -0.647 (inactive) | -0.225 | -0.171 | -0.292 (inactive)
COc1ccc(O[C@H]2C=C[C@@H](C#Cc3ccccc3)O[C@@H]2CO)cc1 | -0.167 | 0.956 | -1.03 | -3.57 | -3.67 | -1.19 | -0.252 (inactive) | -0.891 | -1.46 | 0.447 (inactive)
CC(C)CON=C1C[C@@H](O)[C@@H](O)[C@@H]2[C@@H]3C(=O)N([C@@H](C)c4ccccc4)C(=O)[C@@H]3CC[C@@H]12 | -0.398 | -0.63 | -0.829 | -0.79 | 0.336 | -0.889 | -0.72 (inactive) | 0.638 | -0.389 | 0.0092 (inactive)
CCOC(=O)NN=C1C[C@@H](O)[C@@H](O)[C@@H]2[C@@H]3C(=O)N(C[C@@H]4CCCO4)C(=O)[C@@H]3CC[C@H]12 | -0.0295 | 0.127 | -1.17 | -0.0085 | 0.121 | -0.686 | -0.408 (inactive) | -0.38 | -0.229 | 0.159 (inactive)
C#CCCCON=C1C[C@@H](O)[C@@H](O)[C@@H]2[C@@H]3C(=O)N([C@@H](C)c4ccccc4)C(=O)[C@@H]3CC[C@@H]12 | 0.241 | -0.532 | -0.47 | -0.597 | -0.337 | -0.998 | -0.377 (inactive) | 0.462 | -0.968 | -0.378 (inactive)
COC(=O)CC=C[C@@H](C)[C@@H](C=NOC(C)CN1CCCCc2nc(C)c(C)cc21)OC (stereo not given in full) | -0.165 | -0.213 | -0.0272 | -1.74 | -0.444 | -0.254 | -0.142 (inactive) | -0.497 | 0.444 | 0.0399 (inactive)
CC(=O)OC[C@H]1O[C@H](CC=NO[C@@H](C)c2cn([C@H](CO)Cc3ccccc3)nn2)C=C[C@@H]1OC(C)=O | -1.04 | -0.0628 | -0.453 | 0.548 | -0.812 | -0.174 | -0.538 (inactive) | 0.15 | -0.76 | 0.095 (inactive)
COc1ccc2c(c1)O[C@@H](c1cccc(C(F)(F)F)c1)[C@H](O)C2=O | 0.759 | -0.941 | -0.294 | -0.277 | 1.29 | -1.25 | 0.0155 (inactive) | -0.239 | -0.724 | -0.536 (inactive)
CC(CCN1CCc2nc(-c3ccccc3)c(-c3ccccc3)cc2C1)=NOC(C)CN1CCCc2nc(C)c(C)cc21 (stereo not given) | 1.23 | 0.301 | 0.69 | -2.9 | -0.616 | 6.43 | -1.28 (inactive) | -0.866 | -0.881 | 0.289 (inactive)
CCOC(=O)NN=C1C[C@@H](O)[C@@H](O)[C@@H]2[C@@H]3C(=O)N(c4ccc(F)cc4F)C(=O)[C@@H]3CC[C@H]12 | -0.999 | 1.01 | -0.925 | 0.593 | -0.895 | 1.11 | -0.734 (inactive) | 0.14 | -0.354 | 0.745 (inactive)
COc1ccc(COC(=O)NN=C2C[C@@H](O)[C@@H](O)[C@@H]3[C@@H]4C(=O)N(C5CCCCC5)C(=O)[C@@H]4CC[C@@H]23)cc1 | 0.0391 | 1.11 | 0.494 | 0.419 | 0.3 | -0.0284 | -0.297 (inactive) | -0.375 | -0.269 | -0.533 (inactive)
CC(C)[C@@H](OCc1ccccc1)[C@H](C)C=NO[C@H](C)c1cn([C@@H]2COC[C@H]2O)nn1 | 0.569 | -0.478 | -0.0131 | 0.0238 | -0.0081 | -0.479 | -0.98 (inactive) | 0.608 | -0.601 | -0.516 (inactive)
C[C@H]1CC[C@H]2C(=O)O[C@H](CO)CN2[C@@H]1c1ccc(Br)cc1 | 0.889 | -0.214 | 0.547 | 0.349 | -0.73 | 0.0194 | -0.526 (inactive) | 0.301 | -0.434 | 0.581 (inactive)
C=CC[C@@H]1C=CC(ON=C(C)C)[C@@H](CO)O1 (stereo not given in full) | 1.08 | -0.521 | 0.389 | 0.255 | -0.153 | -0.459 | -0.346 (inactive) | 0.00663 | -0.644 | -0.816 (inactive)
COc1ccc(COC(=O)NN=C2C[C@@H](O)[C@@H](O)[C@@H]3[C@@H]4C(=O)N(C[C@@H]5CCCO5)C(=O)[C@@H]4CC[C@@H]23)cc1 | 0.795 | -0.825 | 0.245 | -0.657 | 0.51 | 0.567 | 0.658 (inactive) | -0.252 | -1.38 | -0.547 (inactive)
C[C@@H]1CC[C@H]2C(=O)O[C@@H](CN=[N+]=[N-])CN2[C@H]1c1ccc(Br)cc1 | -3.8 | 0.254 | -4.54 | -3.04 | -4.07 | -2.08 | -0.62 (inactive) | -1.18 | -1.33 | -0.487 (inactive)
CC(CCC(=O)OC[C@H]1O[C@H](C#Cc2ccccc2)C=C[C@@H]1Oc1ccc(C)cc1)=NOC[C@@H](C)[C@H](OCc1ccccc1)C(C)C | -0.284 | 0.0487 | -0.489 | -1.44 | 0.164 | -0.043 | -1.77 (inactive) | 1.06 | -0.327 | 0.865 (inactive)
C#CCCCON=C1C[C@@H](O)[C@@H](O)[C@@H]2[C@@H]3C(=O)N(CC)C(=O)[C@@H]3CC[C@H]12 | -0.662 | -0.751 | 0.0801 | 0.489 | 0.516 | -0.58 | -0.625 (inactive) | -0.569 | -0.533 | -0.479 (inactive)
C#CCCCON=C1C[C@@H](O)[C@@H](O)[C@@H]2[C@@H]3C(=O)N(C[C@@H]4CCCO4)C(=O)[C@@H]3CC[C@H]12 | -0.549 | -0.614 | -1.28 | 0.266 | 0.0556 | -0.241 | -0.792 (inactive) | 0.489 | -0.149 | 0.019 (inactive)
COC(=O)C1=C(C)N(Cc2ccccc2)C2=C3C(=O)OCC[C@@H]3[C@@](O)(C(=O)OC)C(=O)N2[C@@H]1c1ccccc1 | 1.62 | -0.792 | 0.24 | 0.489 | -0.755 | 1.85 | -1.11 (inactive) | -0.391 | -0.91 | 0.56 (inactive)
COC(=O)[C@H](C)NC(=O)CCC1CC(OC(=O)NCCc2ccc(F)cc2)CC2(CCCC(COC(=O)NCc3ccccc3)O2)O1 (stereo not given in full) | -0.101 | -0.0012 | 0.601 | 0.756 | -0.484 | 0.995 | 0.553 (inactive) | 0.265 | -0.579 | 0.896 (inactive)
O=C1[C@H]2[C@H]3[C@H](O)[C@H](O)CC(=NOC[C@@H](O)COCc4ccco4)[C@@H]3CC[C@H]2C(=O)N1c1cccc(Oc2ccccc2)c1 | -0.382 | -0.454 | -1.19 | -0.163 | 0.0958 | -0.0749 | -0.785 (inactive) | 0.688 | -0.105 | 0.0561 (inactive)
CN1CCc2nc(-c3ccccc3)c(-c3ccccc3)cc2C1 | -0.244 | 0.665 | 0.135 | 0.33 | 0.455 | 0.25 | -0.53 (inactive) | 0.344 | -0.201 | 0.752 (inactive)
O=C(NN=C1C[C@@H](O)[C@@H](O)[C@@H]2[C@@H]3C(=O)N(Cc4ccc5c(c4)OCO5)C(=O)[C@@H]3CC[C@@H]12)OCc1ccccc1 | -0.592 | 0.911 | -0.423 | 0.291 | -0.531 | 0.222 | 0.243 (inactive) | 0.967 | -1.65 | 0.729 (inactive)
C[C@H]1CC[C@H]2C(=O)N[C@H](Cc3ccccc3)C(=O)N2[C@@H]1c1ccccc1 | -0.103 | 0.283 | 0.194 | -0.643 | 0.0185 | 0.399 | -0.556 (inactive) | 0.471 | 1.28 | -0.232 (inactive)
